Experimental findings from PubChem BioAssay AID463173 (ICCB-Longwood Screening Facility, Harvard Medical School, 2010) are described below.

Out of some 52,000 compounds screened, about 1,700 (3.3%) were called active. This excerpt belongs to a sample that is enriched for actives. A number with no mark means an inactive call. No stated cut-off is given here; in the data, active means survival mostly below about 52% (no sharp cut-off); inactive means mostly above about 56%.

This assay deals with Wild type. Put plainly: growth inhibition of S. aureus wild type versus tarO mutant, primary screen, teichoic acid synthesis inhibitors, RN4220, OD600 (AID 463173). The conditions noted are these: S. aureus RN4220 wild type/DeltatarO growth, OD600, 18 h, hits give low values, screened at 18.75 µg/mL (by protocol).
With `Cc1ccc2cccc(NC(=O)c3cccc4c(Br)cccc34)c2n1`, the survival was 134%.
The same measure for `O=C(c1ccc(F)cc1)N1c2ncnn2C2(CCCCC2)[C@@H]2CCCC[C@@H]21`: 82%; for `Cc1ccccc1NC(=O)c1c(NC(=O)c2ccco2)sc2c1CCC(C(C)(C)C)C2` (stereo not drawn): 75%; for `Cc1ccc(-n2ncc3c(NCCC4=CCCCC4)ncnc32)cc1`: -3% (active).
The same measure for `COc1ccc(-c2cn3nc(N4CCCC(C(=O)Nc5ccc(Cl)cc5C)C4)sc3n2)cc1` (stereo not drawn): 77%; for `Cc1ccc(Cl)cc1NC(=O)C1CCN(c2nnc(C)c3c(C)n(-c4ccccc4)nc23)CC1`: 71%.
The same measure for `O=c1nc2c(-c3ccc(F)cc3Cl)n[nH]n2c2ccccc12`: 72%.
Take `Cc1ccc2scc(N3CCN(c4ccccc4)CC3)c(=O)c2c1`: the survival is 74%.
The same measure for `O=C(C1CCN(c2nc3ccccc3[nH]2)CC1)N1CCN(c2ccccc2)CC1`: 85%.
Under `Cc1ccc(CNC(=O)CSc2nc3ccccc3nc2Cc2ccc(C)cc2)cc1` stands 78%; under `CCN(CC)CCNC(=O)c1[nH]c2ccccc2c1Sc1ccc(Cl)cc1`, 42%.
`Cc1ccc(C(=O)N2CCC(C)CC2)cc1NC(=O)c1nsc2ccccc12`: the survival was 80%.
The same measure for `COCCNC(=O)C1=CC(c2ccc3c(c2)OCO3)=NS(=O)(=O)N1C`: 103%.
With `Cn1cnc(S(=O)(=O)N2CCC(C(=O)NCc3ccc(Cl)cc3)CC2)c1`, the survival was 95%.
The same measure for `CCOC(=O)c1noc2nc(C)n(CC(=O)Nc3ccccc3F)c(=O)c12`: 124%; for `Cc1c(C(=O)NCCc2ccc(Cl)cc2)sc2nc3n(c(=O)c12)CCCC3`: 78%.
The same measure for `COc1cccc(-c2nnc3sc(CN4CCCCC4)cn23)c1`: 68%; for `Cc1ccc(Cn2cnc3nc4c(cc3c2=O)CC(C)CC4)cc1` (stereo not drawn): -3% (active); for `COc1cccc(-c2cc(C(F)(F)F)nc(NCc3ccc(F)cc3)n2)c1`: 0% (active).
Under `Cc1ccc(Nc2nc(N)nc(CSc3nc4ccccc4s3)n2)cc1` stands 32%; under `Cc1cccc(CNS(=O)(=O)c2ccc3[nH]c(=O)ccc3c2)c1`, 124%; under `COc1cccc(-c2ccnc3c(-c4ccc(F)cc4)c(C)nn23)c1`, 99%.
Turning to `CCOc1cc(C(=O)Nc2ccc3nc(N4CCN(C)CC4)cc(C)c3c2)cc(OCC)c1OCC`, the survival is 134%.
The same measure for `COCCCNc1nc2c(c(=O)n(Cc3ccc(F)cc3)c(=O)n2C)n1C`: 130%; for `O=C(Nc1ccc(Br)cc1F)N1CCC(CN2CCc3ccccc3C2)CC1`: 63%.
The same measure for `CCc1ccc(-n2nc(C)c3c(C(=O)Nc4cc(OC)cc(OC)c4)cc(C)nc32)cc1`: 66%.
Under `O=C(NCCCN1CCCCC1)c1[nH]c2ccccc2c1Sc1ccc(Cl)cc1` stands -1% (active).
Turning to `CC1CCN(c2ncnc3c2nnn3C)CC1`, the survival is 83%.
Under `Cc1cccn2c(=O)c3cc(C(=O)NC(C)C)n(C)c3nc12` stands 82%.
Under `CNC(=O)C1CCC(Cn2c(=O)c3sccc3n(CC(=O)N3CCCC3)c2=O)CC1` (stereo not drawn) stands 77%; under `CNS(=O)(=O)c1cn(CC(=O)N2CCN(c3ccc(C(C)=O)cc3)CC2)cc1S(=O)(=O)NC`, 10% (active).
In the case of `Cc1ccc(-c2nnc(SCc3ccccc3C)o2)cc1`, the survival was -4% (active).
Under `O=C(c1cccc(F)c1)N1CCC(c2c[nH]c3ccccc23)(c2c[nH]c3ccccc23)CC1` stands 63%.
The same measure for `Cc1ccc(-c2nc(CCNC(=O)C(=O)Nc3ccc(C)cc3C)cs2)cc1`: 53%.
Under `Cc1cccc(-n2c(=O)c3c(c4cc(C)ccc4n3C)n(Cc3ccccc3F)c2=O)c1` stands 153%.
On to `Cc1c(Cl)cccc1NC(=O)CSc1nc(=O)n(Cc2ccco2)c2c1CCC2`, for which the survival is 120%.
The same measure for `CC1CCN(S(=O)(=O)c2ccc3c(c2)N(CC(=O)N2CCN(c4ccccc4)CC2)C(=O)CO3)CC1`: 87%; for `CCOc1cc(C(=O)N2CC(=O)Nc3ccc(F)cc3C2c2ccccc2)cc(OCC)c1OCC` (stereo not drawn): 75%.
`Nc1ncc(S(=O)(=O)Nc2ccc(F)cc2F)cn1`: the survival was 82%.
Under `COc1cc(OC)c(Nc2nc3ccccc3c3nncn23)cc1Cl` stands 136%; under `CCOC(=O)c1c(C(=O)CSc2ncc(-c3ccc(F)cc3)n2Cc2ccco2)sc2c1CCCC2`, 116%; under `Cc1ccc(S(=O)(=O)Nc2cccc(-c3ccc(N4CCCCC4)nn3)c2)s1`, 64%.
The same measure for `O=C(CSc1nc(=O)n(Cc2ccco2)c2c1CCC2)Nc1cccc(F)c1`: 72%.
Under `CC(C)c1ccc(NC(=O)Cc2ccc(NC(=O)N3CCCCc4ccccc43)cc2)cc1` stands 110%; under `CCCC1=Nc2cc(C(=O)N3CCC(C)CC3)ccc2Sc2ccc(C)cc21`, 107%.
With `Cc1ccc(-c2nc3ccccn3c2Nc2ccc3c(c2)OCO3)o1`, the survival is 48%.
Under `CCOC(=O)c1cccc(Nc2ccc3cc(S(=O)(=O)N4CCCCC4)ccc3n2)c1` stands -3% (active); under `COc1ccccc1CC(=O)Nc1ccc2nc(N3CCC(C)CC3)cc(C)c2c1`, 71%; under `Cc1ccc(C(=O)c2cn(Cc3ccc(F)cc3)c3nc(C)ccc3c2=O)cc1`, 95%.
Turning to `CCOc1ccccc1NC(=O)Cn1c(=O)ccc2cc(S(=O)(=O)N3CCCC3)ccc21`, the survival is -3% (active).
As for `FC(F)(F)c1cccc(Nc2nc3nonc3nc2Nc2ccc(Cl)cc2)c1`, the survival was -3% (active).
The same measure for `CC(C)CSc1nnc(-c2ccccc2)c(-c2ccccc2)n1`: -4% (active); for `Cc1ccc(C)c(N2CCN(C(=O)C3CCCN(Cc4nc(-c5cccc(Cl)c5)oc4C)C3)CC2)c1` (stereo not drawn): 81%.
Under `CCn1c(CNC(=O)c2ccc(OC)cc2)nnc1SCC(=O)Nc1ccc(C)cc1` stands 125%; under `Cc1cccc(-n2ccnc2SCC(=O)Nc2ccc(F)cc2F)c1C`, 71%; under `O=C1NCN(c2ccccc2)C12CCN(c1nnnn1-c1ccccc1)CC2`, 102%.
Under `CCCCn1c(SCc2ccccc2C)nc2ccsc2c1=O` stands 136%.
With `Cc1cccc(-n2c(C)nc3cc(C(=O)NCCC4=CCCCC4)ccc32)c1`, the survival was 73%.
Under `O=C(NCc1ccc(Cl)cc1)c1ccc2oc(=O)n(Cc3ccccc3)c2c1` stands 129%; under `CCCOc1cccc(NC(=O)c2c(-c3ccccc3Cl)noc2C)c1`, 71%; under `Cc1ccc(C)n1-c1cccc2cccnc12`, 103%.
Consider `Cc1cc(Nc2cccc(C(F)(F)F)c2)nc2ccc(NC(=O)Cc3ccc(Cl)cc3)cc12`, for which the survival was 78%.
Under `COc1ccc(CNC(=O)c2ccc(-c3nc(CSc4ccccc4)c(C)o3)cc2)c(OC)c1` stands 100%; under `CCc1ccccc1N(C)C(=O)c1cnc(N2CCOCC2)c2ccccc12`, 65%.
Under `CC1Cn2cc(C(=O)Nc3cccc(C(F)(F)F)c3)c(=O)c3c(Cl)ccc(c32)O1` (stereo not drawn) stands 89%.
Under `CCOc1ccccc1CNC(=O)Cn1ncn2nc(-c3cccs3)cc2c1=O` stands 93%; under `COc1cc(NC(=O)C2CCN(c3cnc4ccccc4n3)CC2)cc(OC)c1OC`, -6% (active); under `CCOc1ccc(/C=C/c2nc(C#N)c(N3CCN(c4ccc(OC)cc4)CC3)o2)cc1`, 84%.
With `Cc1cccn2c(=O)cc(COc3ccc(NC(=O)c4cccc(F)c4)cc3)nc12`, the survival was -1% (active).
Take `CCOC(=O)c1cc(-c2ccccc2)n(CCCC(=O)Nc2ccc(C)cc2Cl)c1C`: the survival is 91%.
As to `CCOc1ccc(CNC(=O)c2ccc3c(c2)nc2n3CCOC2)cc1OC`, the survival is 1% (active).
Under `CC(=O)c1ccc(NC(=O)C2CCN(S(=O)(=O)c3ccc4c(c3)CCCN4C(=O)C3CCC3)CC2)cc1` stands 74%.
The same measure for `CC(CCc1ccccc1)NC(=O)CSc1n[nH]c(-c2ccc(F)cc2)n1` (stereo not drawn): 134%; for `COc1cccc(-c2cc(C(F)(F)F)nc(NCCc3ccccc3)n2)c1`: -7% (active).
Under `COc1ccc(-c2noc(CSc3nc4ccc(C)cc4[nH]3)n2)cc1` stands 47%.
Consider `NC(=O)C1CCCN1S(=O)(=O)c1ccc(F)cc1` (stereo not drawn), for which the survival is 110%.
Under `Cc1ccc2[nH]c(=O)c3cc(C(=O)N(CCCOC(C)C)Cc4ccco4)sc3c2c1` stands 71%; under `COc1ccc(Cn2ccc3nc(C)c(C(=O)Nc4ccc(OC(F)(F)F)cc4)cc3c2=O)cc1`, 90%; under `CCc1ccc(N2C(=O)C3C4CCCC4=C4CCCC4C3C2=O)cc1` (stereo not drawn), 116%.
For the compound `COc1ccc(S(=O)(=O)c2c(Nc3ccc(C)cc3)sc(C(=O)c3ccc4c(c3)OCO4)c2N)cc1`, the survival was 143%.
On to `CCCCN(CCCC)c1nc(-c2ccccc2)nc2ccccc12`, for which the survival was -3% (active).
Under `Cc1cn2c(=O)cc(COC(=O)c3ccc(NC(=O)c4ccc(F)cc4)cc3)nc2s1` stands 70%; under `CCOc1ccc(NC(=O)c2sc3nc4c(c(-c5ccc(OC)cc5)c3c2N)C(=O)CC(C)(C)C4)cc1`, 69%.
The same measure for `Cc1cccc(OCC(=O)OCc2cc(=O)n3nc(C4CCCCC4)sc3n2)c1`: 100%; for `COc1ccc(CCNC(=O)CSc2nc(-c3ccc(F)cc3)cc(C(F)(F)F)n2)cc1OC`: 97%; for `Cc1cc(C)c(S(=O)(=O)NCC(c2ccco2)N2CCN(c3ccccc3)CC2)c(C)c1` (stereo not drawn): 85%.
The same measure for `COc1ccc(-c2cc(C(F)(F)F)nc(SCC(=O)N3CCCCC3C)n2)cc1OC` (stereo not drawn): 69%; for `CCOC(=O)c1ccc(NC(=O)c2cc3sccc3n2Cc2ccc(Cl)cc2)cc1`: 87%; for `CCOc1ccc(NC(=O)CSc2ncc3c(n2)-c2cc(Cl)ccc2N(C)S3(=O)=O)cc1`: -3% (active).
`COc1ccc(NC(=O)CSc2nnc(NC(=O)NC3CCCCC3)s2)cc1OC`: the survival is 65%.
Under `CCN1C(=O)c2ccccc2S(=O)(=O)c2ccc(C(=O)NCc3ccc(OC)cc3)cc21` stands 97%; under `O=C(CSc1nc(=O)n(Cc2ccco2)c2c1CCC2)NCc1ccccc1`, 72%.
Consider `CCOC(=O)C1CCN(c2ncnc3c2nnn3C)CC1`, for which the survival was 10% (active).
